Screening data: PubChem, The Scripps Research Institute Molecular Screening Center
ULK1 inh – blocks human autophagy kinase ULK1; AlphaScreen Atg13 phosphorylation by ULK1, luminescence; inhibition, % at 5.96 µM; actives 1.9% (n = 30,000); O75385; in the data active means inhibition above about 43%;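 further: 0% = median of compound wells and 100% = no enzyme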
Target sequence (O75385 whole entry, looked up): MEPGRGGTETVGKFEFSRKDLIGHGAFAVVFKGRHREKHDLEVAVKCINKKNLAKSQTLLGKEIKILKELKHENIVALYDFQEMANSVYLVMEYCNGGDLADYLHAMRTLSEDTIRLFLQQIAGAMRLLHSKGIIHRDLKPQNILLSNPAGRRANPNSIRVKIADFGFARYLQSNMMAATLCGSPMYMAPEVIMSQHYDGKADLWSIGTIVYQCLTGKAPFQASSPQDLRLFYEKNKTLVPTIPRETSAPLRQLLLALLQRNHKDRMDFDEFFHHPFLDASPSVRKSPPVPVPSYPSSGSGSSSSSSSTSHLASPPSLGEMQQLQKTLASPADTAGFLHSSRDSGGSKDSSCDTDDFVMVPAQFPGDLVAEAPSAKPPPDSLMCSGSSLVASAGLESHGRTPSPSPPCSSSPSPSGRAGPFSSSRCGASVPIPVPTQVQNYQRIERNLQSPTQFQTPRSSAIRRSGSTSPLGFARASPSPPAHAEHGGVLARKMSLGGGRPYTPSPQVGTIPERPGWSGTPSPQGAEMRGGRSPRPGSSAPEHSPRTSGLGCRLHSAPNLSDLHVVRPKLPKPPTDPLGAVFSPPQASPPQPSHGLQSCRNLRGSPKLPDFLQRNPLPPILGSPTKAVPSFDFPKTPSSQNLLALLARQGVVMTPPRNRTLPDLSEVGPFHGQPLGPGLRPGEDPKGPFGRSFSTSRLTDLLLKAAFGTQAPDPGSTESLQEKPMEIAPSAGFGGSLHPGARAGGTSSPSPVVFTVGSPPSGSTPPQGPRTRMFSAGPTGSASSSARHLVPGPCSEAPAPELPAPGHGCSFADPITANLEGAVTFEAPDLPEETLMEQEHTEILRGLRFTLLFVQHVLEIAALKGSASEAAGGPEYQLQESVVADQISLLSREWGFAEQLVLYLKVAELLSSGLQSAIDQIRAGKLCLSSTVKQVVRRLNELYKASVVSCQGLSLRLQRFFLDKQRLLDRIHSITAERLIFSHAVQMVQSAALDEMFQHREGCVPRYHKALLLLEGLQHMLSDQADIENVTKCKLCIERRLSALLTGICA
ASK1 primary – human ASK1 kinase inhibition, primary screen. Q99683. AlphaScreen MKK6 phosphorylation by ASK1, luminescence. inhibition, % at 7.44 µM. actives 0.99% (n = 22,000). AID 1159602; in the data active means inhibition above about 35%;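 further: 0% = median of compound wells and 100% = no enzyme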
AlphaScreen intf – AlphaScreen optical interference dose response, ASK1 counter-screen; AlphaScreen TruHits beads, signal interference counterscreen; shares compounds with ASK1 primary; actives 20% (n = 220); IC50, µM;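 active means IC50 of 10 µM or lower in the counterscreen; inactive means IC50 above 10 µM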;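 further: loss of AlphaScreen light from TruHits beads alone with no ASK1 enzyme present; potency of signal reduction so a low IC50 flags an assay artifact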
* = called active by the depositor; i = inactive; x = no result given. Most compounds without a hit are left out; they make up all but 2.5% or so of the library.

SMILES	ULK1 inh	ASK1 primary	AlphaScreen intf
Cc1nc(C)n(-c2ccc(Nc3nccc(-c4cccc(-n5nccn5)c4)n3)cc2)n1	-15	39*	>19
CNC(=O)c1ncccc1Nc1cc(Nc2ccc(C(=O)N(C)C)cc2OC)ncc1C(F)(F)F	24	16	x
Cc1ccc(-c2ncn(-c3ccc(Nc4ncc(Cl)c(-c5ccnn5C)n4)cc3)n2)cn1	7	43*	>19
COc1cc2nc(Nc3cccc(N(C)C)c3)nc(Nc3ccccc3)c2cc1OC	-21	42*	4.3*
CCS(=O)(=O)c1ccc(-c2ccnc(Nc3ccc(S(N)(=O)=O)cc3)n2)cc1	15	-24	x
Cc1cnc(-c2csc3ccccc23)nc1NCCN(C(C)C)C(C)C	3	-2	x
COc1ccc(CCNc2ncnc3nc(Nc4ccncc4)[nH]c23)cc1	18	-3	x
CCN(CC)c1nc(Nc2ccc3c(c2)OCO3)nc(N2CCC(N3CCOCC3)CC2)n1	-10	39*	>20
CCOCCCNC(=O)c1cc2c(=O)n3ccccc3nc2n(Cc2ccc(C)cc2)c1=N	-7	x	x
Cn1c(C2COc3ccccc3O2)nc2ccc(-c3ccncc3)cc21 (stereo not drawn)	-3	11	x
CC(C)n1cnc2c(Nc3ccccc3)nc(Nc3ccccc3)nc21	38	0	x
COc1cc(C=O)c(Br)c(Br)c1O	-4	x	x
O=C(Nc1ccc(N2CCOCC2)cc1)c1ccc2nc(Nc3ccccn3)sc2c1	52*	-32	x
Cc1cc2c(C(C)C)c(O)c(O)c(C=O)c2c(O)c1-c1c(C)cc2c(C(C)C)c(O)c(O)c(C=O)c2c1O	57*	x	x
COc1cc(NC(C)CCCN)c2ncccc2c1 (stereo not drawn)	64*	x	x
CC(=O)Nc1ccc(Nc2cc(C)nc(-c3csc4ccccc34)n2)cc1	-38	-4	x
O=C(NCCN1CCOCC1)c1ccc2nc(Nc3ccc(C(F)(F)F)cc3)sc2c1	-26	12	x
COc1cc(NC(=O)c2cccc(-n3cc(NC(=O)Nc4ccc(-c5ccccc5)cc4)cn3)c2)cc(OC)c1OC	-30	49*	>19
COc1cc(Nc2nc(-c3ccc(C(N)=O)cc3)ncc2C)cc(OC)c1OC	55*	61*	>19
Cc1cnc(Nc2ccc(-n3ccnc3)cc2)nc1Nc1ccccc1	35	-33	x
Cc1onc(-c2nc(Nc3ccc(-n4cnc(N5CCOCC5)n4)cc3)ncc2Cl)c1-c1cnn(C)c1	-22	14	x
COc1ccc(C)cc1NC(=O)Nc1cnn(-c2cccc(C(=O)Nc3cc(OC)c(OC)c(OC)c3)c2)c1	-5	-18	x
CC(C)N(CCNc1nc(-c2ccc(C(N)=O)cc2)nc2c1ncn2C(C)C)C(C)C	-2	4	x
c1ccc(CN2CCC(Nc3nc(Nc4ccc(N5CCOCC5)cc4)nc4c3ncn4-c3ccsc3)CC2)cc1	11	43*	9.3*
Cc1cc(Nc2ccc3c(c2)OCO3)nc(N2CCN(Cc3ccc4c(c3)OCO4)CC2)n1	1	37*	i
SMILES	ULK1 inh	ASK1 primary	AlphaScreen intf
CN1Cc2cccc(Nc3cc(Nc4cccc5c4C(=O)N(C)C5)c(C(F)(F)F)cn3)c2C1=O	-7	15	x
O=C(CSc1nccn1Cc1ccccc1Cl)Nc1ccc(F)cc1	-14	x	x
COc1ccc(CCNc2nc(Nc3ccccc3)nc3nc[nH]c23)cc1	4	22	x
c1ccc(OCCNc2nc(Nc3ccc(-n4ccnc4)cc3)nc3c2ncn3C2CCCCC2)cc1	14	49*	>20
c1cc(Nc2ccc3nc[nH]c3c2)cc(Nc2ccc(N3CCOCC3)cc2)n1	3	11	x
Cc1ncn(-c2ccc(Nc3nccc(-c4cc(F)cc(-c5ccnn5C)c4)n3)cc2)n1	15	19	x
COc1cccc(CNC(=O)Nc2ccc(-c3ncnc4[nH]ccc34)cc2)c1	16	-7	x
O=C(Nc1ccc(N2CCOCC2)cc1)c1cnc(NCCN2CCOCC2)s1	0	-1	x
c1ccc2c(Nc3nc(Nc4ccc5c(c4)OCO5)c4[nH]cnc4n3)nccc2c1	14	13	x
Oc1cc(O)cc(O)c1	7	x	x
CNS(=O)(=O)c1ccccc1Nc1cc(Nc2ccc3c(c2)CCC(=O)N3)ncc1C(F)(F)F	90*	-40	x
CC(=O)Nc1ccc(-c2ccnc3c2ccn3S(=O)(=O)c2ccc(C)cc2)cc1	-6	-13	x
CCn1nnc(-c2ccc(Nc3nccc(-c4cccc(N5CCOCC5)c4)n3)cc2)n1	-12	15	x
Nc1nc(NCc2ccc3c(c2)OCO3)cc(Nc2ccccc2)n1	8	0	x
Cc1cc(NCCc2ccc(O)cc2)nc(Nc2cccc(N(C)C)c2)n1	-3	55*	9*
COc1cccc(CN(CCN)C(=O)Nc2ccc(-c3cn[nH]c3)cc2OCCCO)c1	78*	20	x
C[C@H](Cc1ccc(O)c(O)c1)[C@@H](C)Cc1ccc(O)c(O)c1	78*	x	x
COc1cccc(CNS(=O)(=O)c2ccc(-c3ccnc4[nH]ccc34)cc2)c1	22	-6	x
Cc1nn(C)c(C)c1-c1ccc(C(=O)NCCc2ccc(O)cc2)s1	-27	14	x
O=C1CCCN1CCn1cnc2c(NCCN3CCOCC3)nc(Nc3ccc4ncccc4c3)nc21	6	5	x
c1cncc(CNc2nc(NC3CC3)c3[nH]cnc3n2)c1	-6	-4	x
COC(CNc1nccc(Nc2ccncn2)n1)c1cccs1 (stereo not drawn)	4	-4	x
CCCNc1cc(C)nc(-c2cccc(N)c2)n1	1	3	x
CC(=O)Nc1ccc(Nc2cc(Nc3cccc(N(C)C)c3)ncn2)cc1	2	-7	x
c1cc(-n2cnc(N3CCOCC3)n2)ccc1Nc1ncc2ccc(-c3cn[nH]c3)cc2n1	74*	7	x
SMILES	ULK1 inh	ASK1 primary	AlphaScreen intf
C/C(CC(=O)Nc1cccc2c1CCCC2)=N\NC(=O)c1ccccc1C	-3	x	x
Cc1ncn(-c2ccc(Nc3nccc(NCC(=O)O)n3)cc2)n1	-3	-27	x
Cc1cnc(Nc2nc3ccccc3n2C)nc1Nc1ccc(N2CCOCC2)cc1	30	39*	>22
CC(=O)Nc1ccc(O)cc1	-2	x	x
Cc1[nH]ncc1-c1ccc2nc(NC(=O)C3COc4ccc(F)cc4C3)sc2c1 (stereo not drawn)	14	39*	>19
NC(Cc1ccccc1)c1nc2ccc(-c3cccc4ncccc34)cc2[nH]1 (stereo not drawn)	-20	-17	x
CC(C)CC(NC(=O)OC(C)(C)C)C(=O)NC(CCC(=O)OCc1ccccc1)C(N)=O (stereo not drawn)	-8	x	x
c1ccc(Nc2nc(Nc3ccc(-n4ccnc4)cc3)nc3nc[nH]c23)cc1	24	-9	x
FC(F)(F)c1ccc(Cn2cnc3c(Nc4ccc5c(c4)OCO5)nc(Nc4ccc(N5CCOCC5)cc4)nc32)cc1	3	62*	i
CCN(CC)c1nc(Nc2ccc(N3CCOCC3)cc2)nc(N2CCN(Cc3ccc4c(c3)OCO4)CC2)n1	8	43*	>19
COc1ccc(CCNc2nc(Nc3ccc(N4CCOCC4)cc3)nc3c2ncn3C(C)C)cc1	-4	25	x
Cc1ncn(-c2ccc(Nc3ncc4cccc(-c5cncc(C(=O)N6CCOCC6)c5)c4n3)cc2)n1	0	14	x
O=C(Cc1cn(-c2ccc(Nc3ccc4ncccc4c3)nn2)c2ccccc12)Nc1ccc(N2CCOCC2)cc1	18	24	x
